Compound activity: PubChem BioAssay, National Center for Advancing Translational Sciences (NCATS)
POLB inh: blocks human DNA polymerase beta activity; P06746; Pol beta primer extension/strand displacement, fluorescence kinetic; Potency, µM (doses to about 114 µM), without a hit: top-dose activity change, negative = inhibition, most hits filed as inhibitors; 340,000 compounds, 1.3% hits; AID 485314; further: potency means the concentration at half of the fitted maximal effect; on the % scale 0 is the no-effect control and ±100 the full control effect
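10 nM enzyme + cpd, 15 min RT; start with substrate 50 nM final; read 0 min and after 10 min RT. Corrected, normalized data; 4-parameter Hill curve fit.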
Pol eta inh-1: inhibitors of human DNA polymerase eta. Q9Y253. 390,000 compounds, 1.2% hits. recombinant Pol eta, fluorescent DNA replication assay. Potency, µM (highest dose often 114 µM), for the others: at the top dose activity change, negative = inhibition, most hits filed as inhibitors; further: potency means the concentration at half of the fitted maximal effect; on the % scale 0 is the no-effect control and ±100 the full control effect
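Pol eta (10 nM) was preincubated with compounds for 15 min at room temperature, after which fluorescent replication substrate (50 nM final) was added to start the reaction. Fluorescence was read kinetically at 0 and 10 min.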
Pol kappa inh-1: DNA polymerase kappa (human) inhibition; Q9UBT6; purified Pol kappa, fluorescent DNA synthesis assay, 10 min; Potency, µM (doses to about 107 µM), for the others: top-dose activity, negative = inhibition, most hits filed as inhibitors; 400,000 compounds, 0.53% hits; further: potency means the concentration at half of the fitted maximal effect; on the % scale 0 is the no-effect control and ±100 the full control effect
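Kinetic fluorescence readout at 0 and 10 min followed reaction start with substrate at 50 nM final. Beforehand, enzyme (10 nM Pol kappa) stood 15 min with compound at room temperature; buffer-only wells were negative controls.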
Pol iota inh: blocks human DNA polymerase iota activity. Q9UNA4. Pol iota fluorescent replication assay, 10 min. Potency, µM (titrated, usually from 115 µM), for inactives: at the highest dose activity, negative = inhibition, hits mostly inhibitors. 390,000 compounds, 1% hits. AID 588590; further: potency means the concentration at half of the fitted maximal effect
Target sequence (Q9UNA4 whole entry, looked up): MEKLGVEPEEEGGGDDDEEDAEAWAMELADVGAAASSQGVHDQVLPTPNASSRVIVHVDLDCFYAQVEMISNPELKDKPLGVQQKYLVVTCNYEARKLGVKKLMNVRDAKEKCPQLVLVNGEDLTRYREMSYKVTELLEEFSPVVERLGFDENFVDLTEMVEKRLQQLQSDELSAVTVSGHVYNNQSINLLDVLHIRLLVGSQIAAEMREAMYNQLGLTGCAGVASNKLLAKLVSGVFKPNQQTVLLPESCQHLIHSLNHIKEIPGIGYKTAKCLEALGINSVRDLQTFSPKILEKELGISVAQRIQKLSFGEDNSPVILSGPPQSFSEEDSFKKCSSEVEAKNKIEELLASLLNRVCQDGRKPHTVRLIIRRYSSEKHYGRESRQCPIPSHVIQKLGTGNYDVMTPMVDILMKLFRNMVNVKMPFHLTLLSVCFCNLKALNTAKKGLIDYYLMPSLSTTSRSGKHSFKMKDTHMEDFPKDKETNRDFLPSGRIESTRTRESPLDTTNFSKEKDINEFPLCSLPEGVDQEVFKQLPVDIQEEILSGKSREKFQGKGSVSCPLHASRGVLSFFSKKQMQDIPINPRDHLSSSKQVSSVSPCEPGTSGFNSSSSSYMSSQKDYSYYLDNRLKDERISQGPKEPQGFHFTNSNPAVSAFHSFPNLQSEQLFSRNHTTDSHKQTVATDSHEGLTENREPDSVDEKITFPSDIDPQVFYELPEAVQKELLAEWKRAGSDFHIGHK
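Pol iota at 10 nM preincubated 15 min with compounds at room temperature; reaction started with fluorescent substrate, 50 nM final. Fluorescence read kinetically at 0 and 10 min; buffer-only wells as negative control.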
WRN helicase inh: inhibitors of human WRN helicase; Q14191; WRN helicase unwinding, fluorescent forked duplex, kinetic; Potency, µM (series often up to 114 µM), for inactives: top-dose activity change, negative = inhibition, usual class: inhibitors; 360,000 compounds, 0.46% hits; AID 651768; further: potency means the concentration at half of the fitted maximal effect; on the % scale 0 is the no-effect control and ±100 the full control effect; nearly all actives have a fitted effect of over 55% in size
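Screening of the MLSMR collection measured strand separation of a quenched forked DNA duplex (100 nM) by 20 nM WRN with 2 mM ATP, all final. Compounds were preincubated with enzyme 15 min at room temperature.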
PI5P4K alpha inh: blocks human PI5P4K alpha kinase activity | P48426 | 330,000 compounds, 1.2% hits | max response, % | AID 652105 | PI5P4Kalpha enzyme, ADP-Glo luminescence, 60 min; stronger effect = lower value; active means max response of -50% or lower; inconclusive means between -30% and -50%; inactive means -30% or higher; further: value at the top dose of about 77 µM; on the % scale 0 is the no-effect control and ±100 the full control effect
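qHTS, 1536-well: enzyme/substrate mix, compound by pin tool, 5 microM ATP final; RT 60 min; ADP-Glo reagents 1 (45 min) then 2 (30 min); luminescence.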
GALK confirm: galactokinase (human) inhibition, confirmation | shares compounds with Pol eta inh-1 | purified GALK, Kinase-Glo ATP depletion luminescence | Potency, µM (doses to about 115 µM), without a hit: at the top dose activity, negative = inhibition, hits mostly inhibitors | 150 compounds, 70% hits | AID 2015
GALK redox cs: generates H2O2 by redox cycling, flagging GALK artifacts; Potency, µM (titrated, usually from 115 µM), without a hit: top-dose activity change, negative = H2O2 signal, hits mostly inhibitors; 150 compounds, 40% hits; Phenol red-HRP H2O2 redox cycling, absorbance 600 nm; shares compounds with Pol eta inh-1
HEK293 viability: reduces HEK-293 cell viability in GALK counter-screen; Potency, µM (series often up to 46.1 µM), inactives show at the top dose activity change, negative = cytotoxicity, hits mostly inhibitors; shares compounds with Pol eta inh-1; AID 2547; HEK-293 viability, ATP luminescence (CellTiter-Glo), 24/48 h; 170 compounds, 10% hits; further: potency means the concentration at half of the fitted maximal effect; on the % scale 0 is the no-effect control and ±100 the full control effect
Pol kappa inh-2: Pol kappa (human) inhibition, cherry-pick confirmation; shares compounds with Pol eta inh-1; purified Pol-kappa, fluorescent strand-displacement substrate; Potency, µM, most hits filed as inhibitors; 920 compounds, 76% hits; AID 720501; further: potency means the concentration at half of the fitted maximal effect
Pol eta inh-2: confirmation of human DNA polymerase eta inhibitors. shares compounds with Pol eta inh-1. Pol eta primer extension, TAMRA/BHQ fluorescence, 10 min. Potency, µM, actives largely listed as inhibitors. 2,600 compounds, 64% hits; further: potency means the concentration at half of the fitted maximal effect
Numbers without * were called inactive; ? = inconclusive; . = no result shown; [ ] = remark or other dose. An excerpt weighted towards active compounds, which were near 2.8% of everything screened. Unless noted, the call rests on the fitted dose curve; in most records, active means well fitted curve in the direction sought with a large enough effect; inconclusive means small, poorly fitted or top-dose-only effect, or another doubt; inactive means no such curve, though single readings can be large; an effect the other way counts as inactive or inconclusive.

SMILES	POLB inh	Pol eta inh-1	Pol kappa inh-1	Pol iota inh	WRN helicase inh	PI5P4K alpha inh	Pol eta inh-2	others
Cc1ccc(NC(=O)c2cc(C)nc3c2c(C)nn3-c2cccc(Cl)c2C)c(C)c1	17.7%	-6.3%	3.8%	24.3%	.	.	.
CC(/C=C/c1ccc(Cl)o1)=C\C(=O)O	31.6µM*	22.4µM*	-25.6%	?	-29.2%[57.1 µM]	-18.8	47.8*
COc1ccc(CCNC(=O)CN(c2ccccc2)S(=O)(=O)N(C)C)cc1OC	4.1%	-11.3%	-18.1%	1.6%	.	.	.
CO[C@@]1(NC(=O)C2SC(=C(C(N)=O)C(=O)O)S2)C(=O)N2C(C(=O)O)=C(CSc3nnnn3C)CS[C@@H]21 (stereo not given in full)	.	-2.0%	44.7µM*	11.2µM*	-9.4%[11.6 µM]	-3.4	30.1*
CCOc1ccc(Nc2oc(-c3ccc(COc4ccc(OC)cc4)o3)nc2C#N)cc1	?	-2.4%	-26.2%	7.5%	.	.	.
CCCNC(=O)CCC(=O)N1Cc2cccc(OC)c2Oc2ncccc21	26.9%	9.8%	-1.3%	9.1%	.	.	.
CCSc1nc(O)cc(=O)[nH]1	46.8%	?	-4.2%	-25.8%	0.3%	-2.4	.
O=C(Cn1c(=O)c2cccn2c2ccccc21)NCc1ccccc1F	-1.5%	-1.1%	-0.1%	13.6%	.	.	.
Cc1noc(C)c1S(=O)(=O)Nc1ccc(C(=O)Nc2ccc(OC(F)(F)F)cc2)cc1	33.5%	-16.5%	3.9%	11.3%	-2.9%[57.1 µM]	10.5	.	GALK confirm=33.5µM*;GALK redox cs=1.1%;HEK293 viability=?
COc1ccc(NC(=O)/C(C#N)=C/c2ccc(-c3ccc(Cl)c(C(=O)O)c3)o2)cc1	-0.3%	22.4µM*	-26.3%	?	-10.7%[11.6 µM]	-23.5	.	Pol kappa inh-2=?
COc1ccc(OCc2ccc(-c3nc(C#N)c(N4CCN(C)CC4)o3)o2)cc1	15.7%	-5.3%	1.8%	-0.9%	.	.	.
Cc1ccc(-c2nc(C)c(CCNS(=O)(=O)c3ccc(F)c(C(F)(F)F)c3)s2)cc1	4.6%	-3.4%	-4.4%[60.1 µM]	10.6%	.	.	.
CCOc1ccc(C(=O)Nc2ccc3nc(Nc4cccc(C(F)(F)F)c4)cc(C)c3c2)cc1OCC	-22.8%	-27.1%	-8.7%	25.5%	.	.	.
COc1ccc2c(c1)-c1nc(/N=C/c3ccccc3O)sc1CC2	0.1%	-17.4%	-12.0%	12.4%	3.4%	-6.7	.
O=C1NN(c2ccc(Br)cc2)C(=O)/C1=C\c1ccc(O)cc1O	3.4%	4.1%	-38.2%	?	-18.9%	?	.	GALK confirm=47.3µM*;GALK redox cs=-3.5%;HEK293 viability=-3.7%
COc1ccc(C(=O)/C=C/c2ccsc2)cc1CSCC(=O)O	35.5µM*	20µM*	-17.3%	12.6µM*	?	-13.3	75.7*
COCCCNC(=O)CCCn1c(=O)c2cccn2c2ccccc21	0.4%	-2.0%	6.2%	15.0%	.	.	.
O=C1NN(c2cccc(Br)c2)C(=O)/C1=C/c1ccc(-c2cc([N+](=O)[O-])ccc2O)o1	?	10µM*	79.4µM*	?	?	-85.6*	30.1*
Cc1ccc(/C=N/NC(=O)C(O)c2ccccc2)o1 (stereo not given)	6.5%	-17.5%	-10.3%	10.8%	-4.6%	0.8	.
CCOc1ccccc1NC(=O)CN1C(=O)CC(c2ccc(OC)c(OC)c2)Sc2ccccc21 (stereo not given)	1.0%	-23.3%	-3.3%	13.7%	.	.	.
O=c1nc2n(-c3ccccc3F)c3ccccc3cc-2c(=O)[nH]1	-6.8%	0.7%	-3.4%	?	.	.	.
Cc1ccc(F)c(NC(=O)/C(C#N)=C(\O)c2ccc(C(C)(C)C)cc2)c1	89.1µM*	79.4µM*	-7.0%	?	-2.1%[11.6 µM]	-28.1	.	GALK confirm=33.5µM*;GALK redox cs=-20.3%;HEK293 viability=3.6%
C/C(=N\Nc1ccc(Cl)c(C(=O)O)c1)c1ccc(Br)s1	50.1µM*	20µM*	?	?	?	-14.7	26.9*
CC(C)c1ccc(OCc2ccc(C(=O)O)o2)cc1	10µM*	22.4µM*	-15.3%	?	-9.0%	-11.2	?	Pol kappa inh-2=42.3*
O=c1c(C=Nc2cccc(C(F)(F)F)c2)c[nH]n1-c1cccc(Cl)n1	?	89.1µM*	-1.9%	-8.3%	?	.	?
SMILES	POLB inh	Pol eta inh-1	Pol kappa inh-1	Pol iota inh	WRN helicase inh	PI5P4K alpha inh	Pol eta inh-2	others
Nc1c(C=C2C=CC(=O)C=C2)c(=O)nc2sc(CC(=O)N3CCCCC3)nn12	-19.5%	39.8µM*	-23.9%	?	-8.5%	?	75.7*
COC(=O)/C=C1\SC(=NC(=O)c2ccc(-c3ccccc3)cc2)NC1=O	.	50.1µM*	-33.3%	?	-5.1%[11.6 µM]	-63.1*	?
Cc1cccc(NC(=O)Cn2nnc(C(=O)NCc3cccs3)c2N)c1C	0.2%	-9.8%	-27.2%	6.4%	-11.5%	4.4	.
O=C(CSC1=Nc2ccccc2C2=NC(Cc3ccccc3)C(=O)N12)Nc1ccccc1C(F)(F)F (stereo not given)	-20.4%	-15.5%	0.8%[60.1 µM]	4.8%	.	.	.
Cc1ccccc1C(=O)Nc1cc2c(cc1N1CCCCC1)n(C)c(=O)n2C	1.6%	-7.9%	-9.4%	26.4%	.	.	.
NC(=O)N/N=C/c1ccc(-c2ccc(S(=O)(=O)Nc3ncccn3)cc2)o1	.	35.5µM*	?	?	-7.4%[11.6 µM]	-12.1	67.5*	Pol kappa inh-2=37.7*
Cc1c(C(=O)Oc2ccc(Br)cc2)sc2ncn(Cc3ccccc3F)c(=O)c12	0.2%	-16.7%	-18.6%[60.1 µM]	14.1%	.	.	.
Cn1nnnc1SCC1=C(C(=O)O)N2C(=O)C(NC(=O)Cn3nc(C(F)F)cc3C3CC3)C2SC1 (stereo not given)	17.8µM*	20µM*	?	35.5µM*	-11.2%[11.6 µM]	0.6	?
